A number with no mark means an inactive call.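 Rule for the calls: active = MAPPIT score above the 99th percentile of random reference set scores in the same batch; inactive = at or below it.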
Columns and labels:
Assay in all cases: MAPPIT interaction score (arbitrary units); higher = stronger binary interaction signal, active = hit call of the paper
[1] = molecular target: Nacalpha; conditions: MAPPIT configuration: N-N; pair source set: DPIM
[2] = molecular target: Nedd4; conditions: pair source set: Lit-BM-16
[3] = molecular target: Nnk; conditions: MAPPIT configuration: N-N; pair source set: Curagen_high_conf
[4] = molecular target: Not3; conditions: MAPPIT configuration: N-N; pair source set: Finley_Y2H
[5] = molecular target: Nup107; conditions: MAPPIT configuration: N-C; pair source set: screen_4
[6] = molecular target: dgt6; conditions: pair source set: Lit-BM-16
[7] = molecular target: Nup153; conditions: MAPPIT configuration: N-N; pair source set: DPIM
[8] = molecular target: Pen; conditions: MAPPIT configuration: N-N; pair source set: Lit-BM-16
[9] = molecular target: Nup50; conditions: MAPPIT configuration: N-N; pair source set: DPIM
[10] = molecular target: Nup62; conditions: MAPPIT configuration: N-N; pair source set: Finley_Y2H
[11] = molecular target: PHDP; conditions: MAPPIT configuration: N-N; pair source set: Curagen_low_conf
[12] = molecular target: Or49b; conditions: MAPPIT configuration: N-N; pair source set: DPIM
[13] = molecular target: Su(var)2-10; conditions: MAPPIT configuration: N-N; pair source set: DPIM
[14] = molecular target: Osi8; conditions: MAPPIT configuration: N-C; pair source set: RRS
[15] = molecular target: PAN3; conditions: pair source set: RRS
[16] = molecular target: PCID2; conditions: MAPPIT configuration: N-N; pair source set: Lit-BS-16
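Note: HEK293T cells with Epo stimulation, STAT-responsive firefly luciferase reporter, fold induction versus unstimulated cells divided by the larger fold induction of two negative controls lacking either bait or prey.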

B1: eIF3j (protein)
chain: MADDWESAADSEVVIRPTAAASVNKWEGEDEDEDIKDSWEDEEEKKDEEKPTKTEAPAKPKPNKALKAKLEQQALLEEEAEAKRLANLSPAEKLAEKLRLQKIQEASDLKHAQEAFGVTSTCGGLDAFNPETKEEFKEFGATLSWKVGQFRESEHFPQFVEDLVRSLCVNLSAADIKKVKMNVEILHSEKLKLEKANAKKPAGKGKGKVTLRTENDDIDGYQKYGNDFTEDYDDFM
B1 was tested, and the MAPPIT interaction score [1] was 0.261.

B2: comm (protein)
chain: MISTTDYPTVETTTTAEELYAEYISAPASSMSPAAIAEHLQQNQITFEIPSAHDLRHIDALNSFNALLQRIGNAAVSYDPAPPSGWSPDGSISTEQLSKSVVLDLADLRDRSEESGESSWWSQIFGDADMHVIINYLWIGVVSSLVILSLVFILFSCYFYRKFRTWKKCNKDIRAQIHAASDSYSSHLVGCDASRLLLHQQMQHPHHRSSEAGFYQIESPPCYTIATGLPSYDEALHHQPRHFAYGMKFVYPSLAAVHHHHHCISNWEKQEPLNKLQKCKLSAAAAVEEDKADSSSSTSASASPSSSESSNLATATPAICINMPSGRQDEEVDNSDSDSAIAVAVAVAQSLQPAAPADDDCASLVVVVAA
Binder B2 has an MAPPIT interaction score ([2]; MAPPIT configuration: N-C) of 1.86 and an MAPPIT interaction score ([2]; MAPPIT configuration: N-N) of -0.264.

B3: mei-S332 (protein)
chain: MGSKVEQQYKLLNAELMDQVQKQRLEIGEYRKRVISLEREIMDIREEHVLQNHRQRMENISIVRSLMLSLNVDSDSLAVRQEPAPAAQINRPSGPRRSSREICKDMRRTCALARTTRPISPRRSSSVTSTVSSTSRRSSAEVQSEVVTTRIPEDRRANKPTPPPRRPAELVFDEDDSDDDFDEAVSPVEETQTEQNEENNRLFSIIEENGSEGESTDSSSSCEAIYCDTTFESSPPNAQVTVTPSGRALREVDTNIPVAVSLSRGKETGKGSWLAISVAVEDSPQEPSIQCPRLAVTRPSQSSGIFPDVNGLTPRRSLFNGIGKMAGSTSTPKSFLVEEMPSIRTRSRTAANKKSENTDMSSSFCNNSARPSRSCRPTSLVEPSLKNKLRNGSKGKAKAKK
B3 gave an MAPPIT interaction score [3] of -0.26.

B4: Rga (protein)
chain: MANLNFQQPPRSIANAALAGRTTGGFGGSSLAGHVTPTSGMFQTDFANSYPGTANYGQAPQQQQQQQQQPQLSPNRNAQLSVGGPAISSGNRNANLFGQRQFVERRAMQGLGSGPMSNMGNFMQTGRGGYGTGGGGGGPLNNFHVFGGGGGSDTSTPALLDPTEFPSLTNARGQNDQTLPQSNPLQPPGSKPYGNFFTSFGMVKQPTSEQSEFTMSNEDFPALPGTQNSDGTTNAVGSVAGTGGSGGASTENHLDGTEKPMNSIVVSGSASGSSGSNVGVVGGNGLGAVGSGIGGLAVGGGGGAGSSGGGGVGGNAASGVVGGSHVGLVGSNSGIGGVNSVPNSNAMMGVGGGLGSGSGSSGSGAGGEHLNDNSSNDKLVKSGVQTSPDGKVTNIPATMVNNQFGMVGLLTFIRAAETDPNLVTLSLGTDLTGLGLNLNSQESLHTTFAGPFVAQPCRAQDVEFNVPPEYLINFAIRDKLTAPVLKKLQEDLLFFLFYTNIGDMMQLMAAAELHSREWRYHVEEKIWITRIPGIDQYEKNGTKERGTFYYFDAQSWKRLSKVFQIDPEKLDKCPNISAFMNGQSV
For B4, the MAPPIT interaction score [4] was 0.172.

B5: dgt4 (protein)
chain: METPPTPTTTTPPSLTTEGTMDDIQYLLHLEAMRRFQEDSRNVKRQVEEQVRIWLDAKCEYQRDFGRLARLLKCGALQAAVDAHRVSDVNQVDQAAKDIASLRSKLGSDLRPAILDSNDVKQCLEHLNTTHKPRLNLCRQQREFAQNQEALRSLRTAVDGLENGMEMGMIQAMDRLVEDLLPPRETNN
For B5, the MAPPIT interaction score [5] was 1.57, the MAPPIT interaction score ([6]; MAPPIT configuration: N-C) was 1.64 and the MAPPIT interaction score ([6]; MAPPIT configuration: N-N) was 4.36 (active).

B6: Nup50 (protein)
chain: MAGKRQATSNLNHENWDLEEEPEERGTFRTATEEELKTRVIKKARRKIAGGSSAAEEDGAEEKTAEPKSVFSGFSGFGKPAASPAAGSPFSFLANVTAPATTSSSEPKKSAFSFGFSSSSSSADRPVSTSICGTASTSSTAPSPLPAKESTSTVDGAKPTTSIFGNISAAKKESSEAKTSSSSTSLTSTMETSEYRESVADLNRSVIKFLQDQMGKSPYCILTPVFKNYDEHLKDLQDEESARTNSTKSKTAQARSQEPVAKVSRASSPPKAATTFTFGKPSAPIGASVSPLAKKPNCTITSGGTTTTTATPLVSFGSTASFTAPVPSSSSIFSLTAKPTGEAKSDDTPKSSIFSFGAKDTTTKKDEPNFSAPKTNGFSFGLKSNNDDKPSTSLFAGFGKAPGGAGDGAKGFSFTNSATPFSLGNIHPPAAAAAPAEEEKEEDTPPKVEFKQVVEDDAIYSKRCKVFIKKDKDFGDRGVGTLYLKPVKDSEKIQLLVRADTNLGNILVNLILSKGIPCQRMGKNNVLMVCVPTPEDSKATSLLLRVKTGDEADDLLEKIKEHIK
In the case of B6, the MAPPIT interaction score [7] is reported as 0.802 and the MAPPIT interaction score [8] is reported as 3.66 (active).

B7: Nubp2 (protein)
chain: MLDKVKNVIVVLSGKGGVGKSTVSTQLSLALRKNGFKVGLLDIDLCGPSVPYLLGLEGRDIFQCDDGWVPVYTDESQTLAVMSIGFLLKNREDPVIWRGPKKTMMIRQFLTDVRWDELDYLIIDTPPGTSDEHITVMECLKEVGCHGAIIVTTPQEVALDDVRKEITFCKKTGINILGIVENMSGFVCPHCTSCTNIFSSNGGVSLATYAQVPHLGTLPIDPRVGILAGTTTSVLDELPDSTTAEVLTHIVEKLKTMLVS
B7 gave an MAPPIT interaction score [9] of -0.182.

B8: Nup54 (protein)
chain: MSFFGSNTSLGATSTPAKTTGGLFGSPFGGTAATSQPAPAFGAQATSTPAFGAQPATSAFGAGSAFGATAAAPAFGAATGTSAFGGSAFGSTPAFGAATTTTAGTGLGGGGFGGFGAAPATSQAGLFGAPATSAAPPAFSGFGQQAAASTAPASGFSGFGTTTTSAPAFGGFGTSQSTGFGGGAFGSTFGKPANTTVTPGFGGFGGTSFMLGQPQQQPAPISADEAFAQSILNVSIFGDERDKIVAKWNYLQATWGTGKMFYSQSAAPVDITPENVMCRFKAIGYSRMPGKDNKLGLVALNFCRELSAVKPHQQQVIQTLHSLFGSKPNMLVHIDSIKELENKKCQIVIYVEEKLQHAPNESKRILATELSNYLNQATLKPQLNNLGVVEALALVLPDEDQLREYLENPPRGVDPRMWRQANSDNPDPTLYIPVPMVGFNDLKWRVKCQEQETDTHALYIKKVESELTELKKRHATATAKILEHKRKLAELSHRILRIIVKQECTRKVGTSLTPEEEALRTKLQNMLAVVSAPTQFKGRLSELLSQMRMQRNQFAANGGAEYALDKEAEDEMKTFLTMQQRAMEVLSDTVNKDLRALDVIIKGLPELRQS
With B8 the MAPPIT interaction score [10] was 5.79 (active) and the MAPPIT interaction score [11] was -0.274.

B9: Atx2 (protein)
chain: MNNNSKRKTRPTGGGASGGISRYNSNDNSLRPTNNKAGAGGGNGGAAVRPSAQGVYNNTFFMHSATALVGSVVEVRLRSGNIYEGVFRTFSGNFDIALELPACIKSKNLPEEGKVPKHIIFPADTVVTIVAKDFDSQYATAGAFQTDGAISDKCNGARPDEKELEPWDSGANGDIDIELDSAANGWDPNEMFRKNENTFGVTSTFDDSLASYTVPLDKGDSLEFKEAEAKAEKLAAEIENNPTCRDRLDLENGDEEALFAAVERPSTEQDQRGDRGDRERNDRDREREERDRDRDRDRGNKPRGAGDFQLRETMSSDRYITKQTRSITGPQLSHVGMSSQGSGRDRDTRGDGSMMMQSGGGSGQGGSTQSTAALMLAGGLKGVGPAPSANASADSSSKYSGGSMVKRKTVPQGGKVMRNNVPTGGSNVSVSQGGNGNSVGQNKGGYQPSMGMPSQYSYQGNSQIMHGSSQYRNQSHMGGANKLNGDSNANTNKPLPQRQMRQYQGSQSNSSLNYGGEPQSLGKPVHGSHGGHPGQNSNSPPLQTAGPQQQQQQQQQQQQQQQQQQPPQQQQHQNIQPQGQNTQPARQVRTRDNQMQELRQFGQDFQLAPSNTSPPQQQQQQQQQQQQHQVQQQQQRALQQSASPPQQQQQQQQQQQHVVLHQVPQTHLHQAALSQPHYVPQQQPQQAPLPQQQHVPHHMQQKAQQQQLVETQHQHVQKQHQSQPQVQQPPPQLLQDPSQQPLPIYHTMPPPQTSPVVVTSPVLLEQPPPQPMPVVQQQQTQQLATPKPEVSPAPPSSNTTTPTGIASTPTAGVIASAGSEKTTPAAPTPTSNSATVPTGTAATAGGATGTTPVVKKHVLNPSAKPFTPRGPSTPNPSRPHTPQTPVPMTNIYTTTGGHVPPAANQPIYVMQPQHPFPPQTHPQAGQPPRLRRSNYPPMAASQMHVSASAATGQPLITAGPIPQFIQYGHAPHQQQFQSHTYAPMQMRVYPDQPQQLQFMTQTPQSTTPSPGQPHQQFHPPPQPSPAGGGPQPAFTPPTQAATYQLMCVHPQSLLANHYFPPPTPQHPQQNQQQYQIVMQQHQPQ
Binder B9 has an MAPPIT interaction score [12] of -0.465 and an MAPPIT interaction score [13] of 0.0668.

B10: cid (protein)
chain: MPRHSRAKRAPRPSANNSKSPNDDDTAFRSPEPEDGTDYGLEFTTSQLTLQDNNRRSSTLRRDAGRRQPAARDSSTSGEEEDQENRYPTTRSPQTRRMTVQQESKTRAAGPVAAQNQTRRRKAANPMSRAKRMDREIRRLQHHPGTLIPKLPFSRLVREFIVKYSDDEPLRVTEGALLAMQESCEMYLTQRLADSYMLTKHRNRVTLEVRDMALMAYICDRGRQF
With B10 the MAPPIT interaction score [14] was -0.541.

B11: Dsp1 (protein)
chain: MEHFHQIQQTIQHYQQQLAAQQQQQVQQQQLQQHQVVVQQNQQQAHQNSSNTTAGVGTQQLFTYKMASSFPNPATTMAQVVATSNAAGTTGYDYRLNMAQAAAAAAVPGSQWWYSAANQGQVDANTAAQLQHQQQQQQQQQQQQQQQHQQQQQMQQQQQQQNVINSASPMSRVKADAKPRGRMTAYAYFVQTCREEHKKKHPDETVIFAEFSRKCAERWKTMVDKEKKRFHEMAEKDKQRYEAEMQNYVPPKGAVVGRGKKRKQIKDPNAPKRSLSAFFWFCNDERNKVKALNPEFGVGDIAKELGRKWSDVDPEVKQKYESMAERDKARYEREMTEYKTSGKIAMSAPSMQASMQAQAQKAALLAAAAQQQHQQLEEQHDDDDGDGDDDENQ
In the case of B11, the MAPPIT interaction score ([15]; MAPPIT configuration: N-C) is reported as 0.573 and the MAPPIT interaction score ([15]; MAPPIT configuration: N-N) is reported as 0.707.

B12: Fs(2)Ket (protein)
chain: MTSDIAMQLIAILEKTVSPDKNELLSAKNFLEQAAASNLPEFLKALSEILVNTANSAVARMAAGLQLKNHLTSKDEKVSQQYQDRWHQFPSEIRELIKNNILAALGTENTRPSCAAQCVAYVAVIELPINRWPMLIQTLVNKVVSEGSSEMHRESALEAIGYICQDIRFGVMENQSNDVLTAIIHGMRKVEPSNHVRLAATTALHNSLEFTKSNFEKDMERNFIMEVVCEATQCQDSQICVAALQCLVKIMTLYYQYMEPYMAQALFPITLAAMKSDNDAVALQGIEFWSNVCDEEIDLAIESQEATDQGRAPQRVSKHYARGALQFLTPVLVEKLTKQDECDDEDTWSPAKAASVCLMVLATCCEDEIVPHVLPFIKENIESPNWRFRDAAVMTFGSVLNGLETNTLKPLVEQAMPTLIRLMYDSSVIVRDTIAWTFGRICDIIPEAAINETYLQTLLECFVKSLKSEPRVAANVCWAFIGLSDAAWEAAVTNDGETPETYALSPYFEYIITQLLETTDRSDGAQANLRCAAYQALMDMIKNSPLDCYLVVQRTTLVILERLNQVMQMETQINNHSDRHQFNDLQSLLCATLQSVLRKVHEQDAPQISDAIMTALLTMFNSSAGKSGVVQEEAFLAVSTLVELLGAQFAKYMPAFKDFLVMGLKNFQEYQVCCAAVGLTGDIFRALKDLMVPYSNEIMTVLINNLTEPTIHRTVKPQVLSAFGDIALSIGNHFLPYLSMVLDMLRVASNLQTDANNFDMNEYINELRESILEAYTGIIQGLKGVDQTAHTDVMHMEPHLMHIISFIKRIAQEGDVSDSMLASAAGFIGDLCTSFGPRLYPLLDDAIITQFLAEGKRSKAQRTKMLCTWAVKEIKKINTQVITQ
B12 showed an MAPPIT interaction score [16] of 0.0886.

Reference: the supplement of paper PMC10105736
